Screening results deposited in PubChem by National Center for Advancing Translational Sciences (NCATS).
A selection: hits, their analogues and other compounds. The true share with any hit is near 4.6%.
Tau FP inhib – inhibitors of human tau fibril formation | P10636 | K18 P301L tau heparin fibrillization, Alexa594 FP, 6 h | Potency, µM (titrated, usually from 57.7 µM), for inactives: at the top dose activity, negative = inhibition, usual class: inhibitors | actives 0.39% (n = 280,000) | AID 1468; note: potency is the fitted concentration of half-maximal effect; nearly all actives have a fitted effect of over 55% in size
Target sequence (P10636 561-689 P618L limits assumed): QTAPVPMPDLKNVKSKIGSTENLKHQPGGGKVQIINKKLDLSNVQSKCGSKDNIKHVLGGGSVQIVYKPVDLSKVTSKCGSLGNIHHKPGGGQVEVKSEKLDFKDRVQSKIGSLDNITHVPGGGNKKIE
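Recombinant K18 P301L […], labeled with Alexa 594 at 0.24 uM over 15 uM unlabeled; heparin inducer 20 uM final; 37 C, 6 hr; FP endpoint.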
Tau fluor counter – counter-screen for tau fibril formation inhibitors. tau K18 P301L Alexa594 fluorescence, heparin fibrillization. Potency, µM (doses to about 57.7 µM), without a hit: at the top dose activity change, negative = decrease. actives 0.93% (n = 280,000). AID 1463; note: potency is the fitted concentration of half-maximal effect; nearly all actives have a fitted effect of over 55% in size
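Human tau K18 P301L (15 uM unlabeled, 0.24 uM Alexa 594-labeled) in 100 mM sodium acetate pH 7 with 20 uM heparin, 6 hr at 37 C. ThT 30 uM added, 1 hr ambient; Alexa 594 FP and total fluorescence read at 555/632 nm.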
PNC inhibitor – perinucleolar compartment assembly inhibition | PC3M PTB-GFP, PNC prevalence imaging, 16 h; hits give low values | activity change (PNC), negative = inhibition, % at 10 µM | actives 3.1% (n = 140,000);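 active = readout at or below -70, meaning at least 70% loss of cells showing the perinucleolar compartment, a nuclear body marking cancer cells; inconclusive = readout between -30 and a set limit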;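 note: plate controls were DMSO wells for no effect and camptothecin positive control wells for full effect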
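PC3M cells stably expressing PTB-GFP, 750–1000 cells/well, treated 16 h at 37 °C with compound (23 nl of library stock), in duplicate. After paraformaldehyde fixation and Hoechst stain, imaged at 20x; PNC prevalence scored by image analysis.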
TR SRC2 fluor cs – counter-screen for TRb-SRC2 inhibitors: fluorescence interference; TRb/SRC2 Texas Red total fluorescence interference; Potency, µM (doses to about 106 µM), for inactives: at the top dose fluorescence change, negative = quenching; actives 0.29% (n = 280,000); AID 1479; active = well fitted curve in either direction with a large enough effect; inconclusive = small, poorly fitted or top-dose-only effect; note: potency is the fitted concentration of half-maximal effect
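Human TRβ ligand-binding domain (0.6 uM) and Texas Red SRC2 peptide (20 nM) in Tris buffer with 1 uM T3 and 5% DMSO were incubated with pinned compound for 5 hr at ambient temperature. Total fluorescence was computed as S + 2P (555/632 nm).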
Tau fibril ThT – tau fibrillization inhibition (ThT binding) | P10636 | recombinant tau K18 P301L, heparin-induced fibrillization, ThT fluorescence | Potency, µM (titrated, usually from 57.4 µM), for the others: at the highest dose activity, negative = inhibition, usual class: inhibitors | actives 2.1% (n = 270,000); note: potency is the fitted concentration of half-maximal effect; nearly all actives have a fitted effect of over 55% in size
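Fibril formation assay: tau K18 P301L at 15 uM with trace Alexa 594 label, heparin inducer 20 uM, pH 7 sodium acetate buffer, 37 C for 6 hr; endpoint ThT signal.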
TRb-SRC2 inh – disrupts binding of human TR beta to SRC2; AID 1469; TRbeta-SRC2 peptide binding, fluorescence polarization; receptor liganded with 1 µM T3; P10828; Potency, µM (titrated, usually from 106 µM), for the others: at the top dose activity change, negative = inhibition, usual class: inhibitors; actives 0.065% (n = 280,000);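 note: potency is the fitted concentration of half-maximal effect; plate controls were bound peptide for no effect and peptide without receptor for full effect; nearly all actives have a fitted effect of over 50% in size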
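Binding of a 20-amino-acid Texas Red SRC2 peptide (20 nM) to TRb ligand-binding domain (0.6 uM) with agonist T3 at 1 uM was followed by fluorescence polarization after a 5 hr room-temperature incubation.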
Starred values were filed as active, the others as inactive; [ ] = another dose, or the depositor's remark. Unless noted, calls come from the whole dose curve; as a rule, active = well fitted curve in the direction sought with a large enough effect; inconclusive = small, poorly fitted or top-dose-only effect, or another doubt; inactive = no such curve, though single readings can be large; an effect the other way counts as inactive or inconclusive. Unless noted, % is set by controls: 0 for no effect and ±100 for the full control effect.

Results for O=C(/C=C/c1ccccc1)c1ccc2c(c1)OCCCCO2 ?
Tau FP inhib: 12%; Tau fluor counter: 4%; PNC inhibitor: inconclusive; TR SRC2 fluor cs: -3%; Tau fibril ThT: inconclusive; TRb-SRC2 inh: -18%

What do the screens show for `O=C(N/N=C/c1ccc([N+](=O)[O-])cc1)c1cnccn1`?
Tau FP inhib: 8%; Tau fluor counter: -6%; TR SRC2 fluor cs: -2%; TRb-SRC2 inh: 3%

What do the screens show for `COc1ccc(CC(=O)N2CCc3cc(OC)c(OC)cc3C2COc2ccc(F)cc2)cc1OC` (stereo not given)?
Tau FP inhib: 5%; Tau fluor counter: -3%; TR SRC2 fluor cs: 0%; Tau fibril ThT: 1%; TRb-SRC2 inh: -1%

Results for COc1ccccc1Nc1nc(-c2sc(NC(=O)c3ccccc3)nc2C)cs1 ?
Tau FP inhib: 7%; Tau fluor counter: inconclusive; PNC inhibitor: 17; TR SRC2 fluor cs: 5%; Tau fibril ThT: inconclusive; TRb-SRC2 inh: -15%

What do the screens show for `COc1ccc(C(=O)c2coc3c2C(=O)C(=O)c2ccccc2-3)cc1`?
Tau FP inhib: inconclusive; Tau fluor counter: inconclusive; TR SRC2 fluor cs: -3%; Tau fibril ThT: 2.8µM*; TRb-SRC2 inh: -3%

How did O=C(COC(=O)c1ccccn1)Nc1nc(-c2cccc([N+](=O)[O-])c2)cs1 do in these assays?
Tau FP inhib: -5%; Tau fluor counter: -56%; TR SRC2 fluor cs: -3%; TRb-SRC2 inh: 12%

What do the screens show for `O=C(CSc1nnc2scc(-c3ccc(Cl)cc3)n12)NCc1ccc2c(c1)OCO2`?
Tau FP inhib: -8%; Tau fluor counter: -3%; PNC inhibitor: -86*; TR SRC2 fluor cs: -1%; Tau fibril ThT: -18%; TRb-SRC2 inh: 4%

How did Cc1cc(C(F)(F)F)n(-c2nc(C(=O)N/N=C/c3ccc(F)cc3)cs2)n1 do in these assays?
Tau FP inhib: 1%; Tau fluor counter: -11%; PNC inhibitor: -106*; TR SRC2 fluor cs: 2%; Tau fibril ThT: inconclusive; TRb-SRC2 inh: 5%

How did CC(=O)c1c(N2CCOCC2)nc(=S)n(-c2ccc([N+](=O)[O-])cc2)c1C do in these assays?
Tau FP inhib: -10%; Tau fluor counter: -6%; PNC inhibitor: -113*; TR SRC2 fluor cs: 0%; Tau fibril ThT: -8%; TRb-SRC2 inh: 3%

What do the screens show for `CC(c1ccc(C(C)(C)C)cc1)S(=O)CC(O)CO` (stereo not given)?
Tau FP inhib: -11%; Tau fluor counter: -9%; PNC inhibitor: -112*; TR SRC2 fluor cs: -5%; Tau fibril ThT: -13%; TRb-SRC2 inh: -13%

How did Cc1ccc(S(=O)(=O)N/N=C/c2cc(Br)c(C)o2)cc1 do in these assays?
Tau FP inhib: -2%; Tau fluor counter: -13%; PNC inhibitor: 17; TR SRC2 fluor cs: -1%; Tau fibril ThT: -22%; TRb-SRC2 inh: 0%

What do the screens show for `COc1ccc2[nH]c3c(N4CCN(Cc5ccc6c(c5)OCO6)CC4)ncnc3c2c1`?
Tau FP inhib: inconclusive; Tau fluor counter: 20µM*[quencher]; PNC inhibitor: -22; TR SRC2 fluor cs: -4%; Tau fibril ThT: inconclusive; TRb-SRC2 inh: -10%

What do the screens show for `CCOC(=O)C1(C)C=C(Nc2ccc(OC)cc2)C(=O)N1c1ccc(OC)cc1` (stereo not given)?
Tau FP inhib: 2%; Tau fluor counter: -1%; PNC inhibitor: 25; TR SRC2 fluor cs: 0%; Tau fibril ThT: 4%; TRb-SRC2 inh: -13%

How did COc1ccc(-c2[nH]ncc2-c2csc(C)n2)c(O)c1 do in these assays?
Tau FP inhib: 4%; Tau fluor counter: -1%; PNC inhibitor: -91*; TR SRC2 fluor cs: -3%; Tau fibril ThT: 7%; TRb-SRC2 inh: 2%

Results for N#C/C(=C\c1ccc(O)c(O)c1)C(=O)OCCc1cccs1 ?
Tau FP inhib: 13%; Tau fluor counter: 18µM*[quencher]; TR SRC2 fluor cs: -4%; Tau fibril ThT: 14µM*; TRb-SRC2 inh: 7%

How did CCOC(=O)c1c(-c2ccc(C)cc2)csc1NC(=O)c1cc(=O)c2ccc(C)cc2o1 do in these assays?
Tau FP inhib: -3%; Tau fluor counter: -20%; TR SRC2 fluor cs: 35µM*[quencher]; Tau fibril ThT: -11%; TRb-SRC2 inh: -10%
